Assay results as given in PubChem BioAssay AID1619 (SRMLSC, 2009).
The campaign covered roughly 220,000 compounds. About 830 (0.38%) were called active.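 The calls were made as follows: active = compound inhibiting the enzyme by more than half at any dose during confirmatory dose-response retesting; inconclusive = strong single-dose inhibitors picked by rank but not retested; inactive = the rest.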 These entries were drawn from the full list. Results with a measured potency or affinity are listed apart.

target: Leucine aminopeptidase (Plasmodium falciparum (isolate 3D7)) (UniProt Q8IL11); test: P. falciparum M17LAP inhibitors, primary screen, biochemical, fluorogenic H-Leu-NHMec substrate, 1536-well (AID 1619); conditions: recombinant M17LAP, H-Leu-NHMec fluorogenic kinetic assay; at 30 µM; active compounds read high;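 also: plate controls were full reaction with DMSO carrier for no effect and no enzyme background for full effect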
Sequence (Q8IL11 whole entry, looked up): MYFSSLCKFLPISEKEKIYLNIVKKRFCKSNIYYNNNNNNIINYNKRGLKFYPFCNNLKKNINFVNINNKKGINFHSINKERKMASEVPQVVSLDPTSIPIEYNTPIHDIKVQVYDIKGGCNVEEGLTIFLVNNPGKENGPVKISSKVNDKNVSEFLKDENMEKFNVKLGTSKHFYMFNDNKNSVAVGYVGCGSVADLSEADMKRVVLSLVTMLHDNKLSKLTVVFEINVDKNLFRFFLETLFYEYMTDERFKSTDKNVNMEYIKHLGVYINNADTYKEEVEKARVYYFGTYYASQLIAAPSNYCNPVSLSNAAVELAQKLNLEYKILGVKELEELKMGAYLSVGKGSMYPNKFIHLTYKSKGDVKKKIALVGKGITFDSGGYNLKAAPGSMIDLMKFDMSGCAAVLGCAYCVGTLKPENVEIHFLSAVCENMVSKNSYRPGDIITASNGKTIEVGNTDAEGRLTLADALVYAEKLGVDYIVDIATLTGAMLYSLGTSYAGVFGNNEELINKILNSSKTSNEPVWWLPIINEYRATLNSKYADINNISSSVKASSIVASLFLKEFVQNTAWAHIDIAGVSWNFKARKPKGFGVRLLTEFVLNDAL

inhibition, inactive:
CCOCCCNC(=O)CCNC(=O)c1cc(OC)c(OC)c(OC)c1 3.56%
CCN(CC)S(=O)(=O)c1ccc(C(=O)NCCN2C(=O)S/C(=C\c3cccnc3)C2=O)cc1 -4.15%
[N-]=C=C1C(=S)NC(=O)[C@H]([n+]2ccccc2)[C@H]1c1ccc(Cl)cc1 6.14%
COc1cc(NC(=O)c2ccccc2Cl)c(OC)cc1NC(=O)CN1CCCCC1 13.6%
CC(=O)Nc1ccc(C(=O)CSc2nnnn2C2CCCC2)cc1 11.4%
O=C(Cc1ccccc1)NCC(=O)OC(c1ccccc1)c1ccccc1 0.75%
OC(C#CCN1CCCC1)c1ccccc1 (stereo unspecified) 9.35%
O=S(=O)(c1ccccc1)n1ccc2cccnc21 7.22%
Cc1ccc(S(=O)(=O)CCC(=O)NCc2ccccc2Cl)cc1 22.9%
Cc1ccc(C)c2nc3sc(C(=O)N4CCCc5ccccc54)c(N)c3cc12 8.65%
O=C1C2C(c3ccccc3)C=CC(c3ccccc3)C2C(=O)N1C1CCCCC1 (stereo unspecified) 4.34%
COc1cccc(NC(=O)CSc2ncnc3c2oc2ccccc23)c1 2.46%
COCCn1c(SCC(=O)Nc2cccc(OC)c2)nc2c(oc3ccccc32)c1=O -1.96%
CCC(Sc1ncccc1C(=O)Oc1cccc([N+](=O)[O-])c1)C(=O)Nc1ccccc1OC (stereo unspecified) 46.5%
CSc1cccc(NC(=O)CSc2ncccc2C(=O)Oc2cccc([N+](=O)[O-])c2)c1 53%
CCN(C(=O)CSc1ncccc1C(=O)Oc1cccc([N+](=O)[O-])c1)c1cccc(C)c1 -2.44%
CCOC(=O)c1cccnc1SCC(=O)Nc1ccc(C)cc1 3.41%
O=C(N1CCCCC1)N1CCCN(C(=O)N2CCCCC2)CC1 7.89%
O=C(COc1ccc2ccccc2c1)Nc1ccc(S(=O)(=O)N2CCCCCC2)cc1 -9.55%
CC(=O)Cc1nsc(NC(=O)c2ccccc2)n1 9.29%
Cc1ccc(C(=O)Nc2nnc(C)s2)cc1 11.4%
Cc1ccc(C(=O)Nc2nccs2)cc1 2.76%
O=C(Nc1nc(=O)c2ccccc2s1)c1ccccc1 6.62%
CC(C)CCC1(CCNC(=O)c2cccs2)CCOC(C)(C)C1 (stereo unspecified) 0.32%
Cc1ccc(S(=O)(=O)n2nc(-c3ccco3)nc2N)cc1 -3.51%
O=C(NCCSCc1ccccc1)c1cc(S(=O)(=O)N2CCOCC2)ccc1F 6.12%
